# According to PubChem BioAssay (NCI):
# About 79,000 compounds went through this panel and 15% of them were active in at least one assay; those are over-represented in the sample as a whole. Values without a mark were called inactive. Active and inactive are the calls of the source. Rule as the data show it: active = growth inhibition above about 70%; inactive = the rest.
# Assays:
# [1] = NCI Yeast Anticancer Drug Screen. Data for the rad52 strain (AID 147);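 also: 0% = growth of vehicle-treated control cultures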; conditions: S. cerevisiae rad52 mutant growth inhibition, active compounds read high
# Summary of the method: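 Screen used a yeast mutant impaired in DNA repair. After compound exposure, growth was measured. Values reflect inhibition compared with vehicle-treated cells.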
# [2] = NCI Yeast Anticancer Drug Screen. Data for the wt1 strain (AID 149);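 also: 0% = growth of vehicle-treated wt1 cultures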; conditions: S. cerevisiae wt1 strain (SPY 50644) growth inhibition, active compounds read high
# Summary of the method: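 wt1 strain grown with compound or vehicle; inhibition taken from the growth difference.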
# [3] = NCI Yeast Anticancer Drug Screen. Data for the rad50EPP+ strain (AID 151);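 also: 0% = growth of vehicle-treated control cultures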; conditions: S. cerevisiae rad50 mutant strain, active compounds read high
# Summary of the method: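 Exposing the rad50EPP+ strain to each compound, growth was compared with vehicle-only cultures to give inhibition.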
# [4] = NCI Yeast Anticancer Drug Screen. Data for the mgt1 strain (AID 153); conditions: S. cerevisiae mgt1 mutant growth inhibition, active compounds read high
# Summary of the method: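 Genetically defined yeast (mgt1) treated with compound; inhibition of growth expressed against vehicle-treated controls.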
# [5] = NCI Yeast Anticancer Drug Screen. Data for the rad50 strain (AID 155);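 also: 0% = growth of vehicle-only cultures of the same strain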; conditions: S. cerevisiae rad50 strain growth inhibition, active compounds read high
# Summary of the method: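 DNA repair mutant yeast, compound exposure, growth read-out; inhibition is taken relative to vehicle.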
# [6] = NCI Yeast Anticancer Drug Screen. Data for the mec2-1 strain (AID 157); conditions: S. cerevisiae mec2-1 strain, active compounds read high
# Summary of the method: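 Readout is yeast growth inhibition, normalised to vehicle-treated controls, in the mec2-1 strain exposed to compound.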
# [7] = NCI Yeast Anticancer Drug Screen. Data for the rad14 strain (AID 159);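 also: 0% = growth of vehicle-treated control cultures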; conditions: S. cerevisiae rad14 strain growth inhibition, active compounds read high
# Summary of the method: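 DNA repair-defective yeast, compound-exposed; % growth inhibition derived by comparison with vehicle-treated controls.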
# [8] = NCI Yeast Anticancer Drug Screen. Data for the sgs1 mgt1 strain (AID 161);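 also: 0% = growth of cultures given vehicle only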; conditions: S. cerevisiae sgs1 mgt1 strain, active compounds read high
# Summary of the method: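 Growth of a repair-deficient yeast mutant was monitored after compound treatment and expressed as inhibition relative to vehicle-treated cultures.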
# [9] = NCI Yeast Anticancer Drug Screen. Data for the CLN2oe strain (AID 163);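 also: 0% = growth of vehicle-only control cultures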; conditions: S. cerevisiae CLN2oe strain, active compounds read high
# Summary of the method: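 Values reflect how much compound exposure reduced yeast growth, referenced to vehicle-exposed cells. Assay organism is a strain with a defined genetic change affecting cell-cycle control.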
# [10] = NCI Yeast Anticancer Drug Screen. Data for the cln2 rad14 strain (AID 165);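 also: 0% = growth equal to vehicle treated cultures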; conditions: S. cerevisiae cln2 rad14 strain, active compounds read high
# Summary of the method: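 Relative to vehicle controls, growth inhibition of compound-treated cln2 rad14 yeast was recorded.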
# [11] = NCI Yeast Anticancer Drug Screen. Data for the bub3 strain (AID 167); conditions: S. cerevisiae bub3 mutant strain, active compounds read high
# Summary of the method: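 In this screen, a yeast mutant lacking normal mitotic checkpoint function is challenged with compound. Relative growth versus vehicle gives the inhibition value.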
# [12] = NCI Yeast Anticancer Drug Screen. Data for the wt2 strain (AID 169);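 also: 0% = growth of vehicle-treated yeast cultures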; conditions: S. cerevisiae wt2 strain growth inhibition, active compounds read high
# Summary of the method: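 Values express reduction in yeast growth under compound treatment, referenced to vehicle-treated cells.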
# [13] = NCI Yeast Anticancer Drug Screen. Data for the mlh1 strain (AID 171);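 also: 0% = growth of vehicle-treated control cultures of the same strain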; conditions: S. cerevisiae mlh1 strain growth inhibition, active compounds read high
# Summary of the method: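 Steps: expose the defined-mutant yeast strain to compound; expose a parallel culture to vehicle; measure growth; express compound effect as inhibition relative to the vehicle culture.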
# [14] = NCI Yeast Anticancer Drug Screen. Data for the sgs1 strain (AID 173);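 also: 0% = growth of vehicle-only control cultures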; conditions: S. cerevisiae sgs1 mutant, active compounds read high
# Summary of the method: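 Treat defined-mutant yeast with compound; measure growth; calculate inhibition relative to vehicle-treated cells.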
# [15] = NCI Yeast Anticancer Drug Screen. Data for the mlh1 rad18 strain (AID 175); conditions: S. cerevisiae mlh1 rad18 strain growth inhibition, active compounds read high
# Summary of the method: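 Test agents were incubated with a yeast strain of defined genotype (DNA damage repair defect). Inhibition of growth was derived by comparison with vehicle-exposed cultures.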
# [16] = at 5.0 µM (retest, dose inferred, filed as 0.5)
# [17] = at 50.0 µM (retest, dose inferred, filed as 5.0)
structure (smiles),measurement,setting,value
CCN(CC)[P+](c1ccccc1O)(N(CC)CC)N(CC)CC,growth inhibition,[1]; at 1.2 µM,-25%
same,growth inhibition,[1]; at 3.7 µM,-15%
same,growth inhibition,[1]; at 11.0 µM,17%
same,growth inhibition,[1]; at 33.0 µM,27%
same,growth inhibition,[1]; at 100.0 µM,85% (active)
same,growth inhibition,[2]; at 1.2 µM,-35%
same,growth inhibition,[2]; at 3.7 µM,-25%
same,growth inhibition,[2]; at 11.0 µM,12%
same,growth inhibition,[2]; at 33.0 µM,34%
same,growth inhibition,[2]; at 100.0 µM,84% (active)
same,growth inhibition,[3]; at 1.2 µM,-35%
same,growth inhibition,[3]; at 3.7 µM,-26%
same,growth inhibition,[3]; at 11.0 µM,-33%
same,growth inhibition,[3]; at 33.0 µM,-31%
same,growth inhibition,[3]; at 100.0 µM,-34%
same,growth inhibition,[4]; at 1.2 µM,-42%
same,growth inhibition,[4]; at 3.7 µM,-42%
same,growth inhibition,[4]; at 11.0 µM,-32%
same,growth inhibition,[4]; at 33.0 µM,13%
same,growth inhibition,[4]; at 100.0 µM,76% (active)
same,growth inhibition,[5]; at 1.2 µM,-30%
same,growth inhibition,[5]; at 3.7 µM,9%
same,growth inhibition,[5]; [16],37%
same,growth inhibition,[5]; at 11.0 µM,43%
same,growth inhibition,[5]; at 33.0 µM,54%
same,growth inhibition,[5]; [17],68%
same,growth inhibition,[5]; at 50.0 µM,61.5%
same,growth inhibition,[5]; at 100.0 µM,90% (active)
same,growth inhibition,[6]; at 1.2 µM,-78%
same,growth inhibition,[6]; at 3.7 µM,-39%
same,growth inhibition,[6]; [16],28%
same,growth inhibition,[6]; at 11.0 µM,29%
same,growth inhibition,[6]; at 33.0 µM,24%
same,growth inhibition,[6]; [17],55%
same,growth inhibition,[6]; at 50.0 µM,62.1%
same,growth inhibition,[6]; at 100.0 µM,85% (active)
same,growth inhibition,[7]; at 1.2 µM,-46%
same,growth inhibition,[7]; at 3.7 µM,-38%
same,growth inhibition,[7]; at 11.0 µM,-21%
same,growth inhibition,[7]; at 33.0 µM,32%
same,growth inhibition,[7]; at 100.0 µM,95% (active)
same,growth inhibition,[8]; [16],7%
same,growth inhibition,[8]; [17],99% (active)
same,growth inhibition,[8]; at 50.0 µM,64.8%
same,growth inhibition,[9]; at 1.2 µM,-56%
same,growth inhibition,[9]; at 3.7 µM,-8%
same,growth inhibition,[9]; at 11.0 µM,-23%
same,growth inhibition,[9]; at 33.0 µM,5%
same,growth inhibition,[9]; at 100.0 µM,93% (active)
same,growth inhibition,[10]; [16],8%
same,growth inhibition,[10]; [17],96% (active)
same,growth inhibition,[10]; at 50.0 µM,57.6%
same,growth inhibition,[11]; at 1.2 µM,-41%
same,growth inhibition,[11]; at 3.7 µM,-3%
same,growth inhibition,[11]; [16],23%
same,growth inhibition,[11]; at 11.0 µM,23%
same,growth inhibition,[11]; at 33.0 µM,60%
same,growth inhibition,[11]; [17],98% (active)
same,growth inhibition,[11]; at 50.0 µM,54.6%
same,growth inhibition,[11]; at 100.0 µM,87% (active)
same,growth inhibition,[12]; at 1.2 µM,-25%
same,growth inhibition,[12]; at 3.7 µM,-13%
same,growth inhibition,[12]; at 11.0 µM,-19%
same,growth inhibition,[12]; at 33.0 µM,7%
same,growth inhibition,[12]; at 100.0 µM,77% (active)
same,growth inhibition,[13]; at 1.2 µM,-60%
same,growth inhibition,[13]; at 3.7 µM,-61%
same,growth inhibition,[13]; at 11.0 µM,-22%
same,growth inhibition,[13]; at 33.0 µM,30%
same,growth inhibition,[13]; at 100.0 µM,73% (active)
same,growth inhibition,[14]; at 1.2 µM,-82%
same,growth inhibition,[14]; at 3.7 µM,-50%
same,growth inhibition,[14]; at 11.0 µM,-25%
same,growth inhibition,[14]; at 33.0 µM,11%
same,growth inhibition,[14]; at 100.0 µM,74% (active)
same,growth inhibition,[15]; [16],39%
same,growth inhibition,[15]; [17],74% (active)
same,growth inhibition,[15]; at 50.0 µM,70.2% (active)
